About 83,000 compounds went through this panel and 20% of them were active in at least one assay; those are over-represented in the sample as a whole.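 The endpoint reported here, percent growth, reads 100 for growth as untreated, 0 for no net growth and -100 for all cells dead.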 The source made the active and inactive calls. Rule for the calls: active = growth percent below 10; inactive = the rest.
Tested on: SW-620 colon
Assay: NCI-60 one-dose screen, 48 h (100 = growth as untreated, 0 = no growth, -100 = all killed)
Conditions: 10 µM unless noted

| SMILES | growth |
| --- | --- |
| CC1CC2Oc3ccc(Cl)cc3C(=O)N2O1 (centres undefined) | 99.2% (inactive) |
| COc1cccc(C(=O)NCCNc2cc(-c3cn(-c4ccccc4)nc3-c3cccc(OC)c3)ccn2)c1 | 71.1% (inactive) |
| CN(C)c1ccc(-c2ccc3[nH]c(=O)nc(-c4ccccc4)c3c2)cn1 | 24.5% (inactive) |
| CCN(CC)CCCCCCNc1cc(OC)c(Cl)c2cccnc12 | 81.2% (inactive) |
| NC(=N\N=C/c1ccccc1[N+](=O)[O-])/C(N)=N\N=C/c1ccccc1[N+](=O)[O-] | 105% (inactive) |
| C[n+]1cc2cc(C(N)=O)[nH]c3c(=N)c(Cl)c(N)c1c23 | 30.8% (inactive) |
| COc1ccc(C2=Nc3c(N)ncnc3NC(c3ccc4c(c3)OCO4)C2)cc1 (centres undefined) | 85.5% (inactive) |
| CCN(CC)CCN1C(=O)c2c(c(C)c3c(oc4cc(O)ccc43)c2C)C1=O | -50.2% (active) |
| O=C(Nc1ccccc1Cl)Oc1ccc(-c2ccccc2)cc1 | 112% (inactive) |
| O=C1/C(=C/c2ccc(F)cc2)C=C(c2ccccc2)N1CCc1ccccc1 | 70% (inactive) |
| Cc1cc(Cl)ccc1Nc1nc(C(F)(F)F)ccc1C(=O)N/N=C/c1ccc(N(C)C)cc1 | 15.9% (inactive) |
| CCN1CCN(c2cc(C)nc(NCc3cc(Nc4ccnc5cc(Cl)ccc45)ccc3F)n2)CC1 | 40.8% (inactive) |
| CCN(CC)CCN1CC(O)=C(c2nc(-c3ccc(Cl)cc3)cs2)C1=N | -56.2% (active) |
| CC(=O)n1c(-c2ccc(Cl)cc2)nc2c(c1=O)C(c1ccc(Cl)cc1)c1sc3c(Cl)cccc3c1O2 (centres undefined) | -11.1% (active) |

From PubChem BioAssay (NCI)
